The results in this text go back to PubChem BioAssay (Tox21).

Test [1] is described as follows: Human pregnane X receptor (PXR) small molecule agonists, qHTS cell viability counter screen (AID 1346977). Note: nearly all actives have a fitted effect of over 50% in size. The method, boiled down: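 PXR-Luc HepG2 cells (2,000/well, 5% charcoal-stripped FBS) preincubated 5 hr, then exposed to compounds 24 hr at 37 C. Viability read in the same wells by CellTiter-Fluor fluorescence, reagent added at 23 hr, 1 hr incubation.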
Test [2] in a line: Caspase-3/7 induction in HepG2 cells by small molecules, qHTS assay (AID 1346978). Note: nearly all actives have a fitted effect of over 15% in size. The method, boiled down:
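Caspase-3/7 induction was measured by Caspase-Glo 3/7 luminescence (30 min, room temperature) after a 17 hr compound exposure of wild-type HepG2 cells seeded at 2,000 per well and pre-incubated 5 hr.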

A short description of test [3]: Caspase-3/7 induction in CHO-K1 cells by small molecules, qHTS cell viability counter screen (AID 1346979). Note: nearly all actives have a fitted effect of over 35% in size. In a few lines:
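Wild-type CHO-K1 cells (1,500/well) treated with compound after 5 h plating; after 16 h at 37C, viability read as CellTiter-Fluor fluorescence following 1 h reagent incubation, in the same wells as the caspase read.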
(Quantitative high-throughput screening tests each substance at several concentrations.)

The nature of test [4]: Caspase-3/7 induction in HepG2 cells by small molecules, qHTS cell viability counter screen (AID 1346981). Note: series mostly up to about 92 µM; nearly all actives have a fitted effect of over 30% in size. In a few lines: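 Counter screen for cytotoxicity: HepG2 exposed 16 hr to compounds, then CellTiter-Fluor viability signal (fluorescence, 1 hr reagent incubation).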
The target of test [5] is Nuclear receptor subfamily 1 group I member 2 (Homo sapiens) (UniProt O75469). Put plainly: Human pregnane X receptor (PXR) small molecule agonists, qHTS assay (AID 1346982). Note: nearly all actives have a fitted effect of over 35% in size. Note: potency is the fitted concentration of half-maximal effect. In a few lines: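 Luminescence (ONE-Glo, 30 min RT) after 24 hr compound exposure of PXR-Luc HepG2 cells; cells rested 5 hr post-plating in 5% charcoal-stripped FBS medium.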
Sequence of Nuclear receptor subfamily 1 group I member 2 (Homo sapiens) (O75469 whole entry, looked up): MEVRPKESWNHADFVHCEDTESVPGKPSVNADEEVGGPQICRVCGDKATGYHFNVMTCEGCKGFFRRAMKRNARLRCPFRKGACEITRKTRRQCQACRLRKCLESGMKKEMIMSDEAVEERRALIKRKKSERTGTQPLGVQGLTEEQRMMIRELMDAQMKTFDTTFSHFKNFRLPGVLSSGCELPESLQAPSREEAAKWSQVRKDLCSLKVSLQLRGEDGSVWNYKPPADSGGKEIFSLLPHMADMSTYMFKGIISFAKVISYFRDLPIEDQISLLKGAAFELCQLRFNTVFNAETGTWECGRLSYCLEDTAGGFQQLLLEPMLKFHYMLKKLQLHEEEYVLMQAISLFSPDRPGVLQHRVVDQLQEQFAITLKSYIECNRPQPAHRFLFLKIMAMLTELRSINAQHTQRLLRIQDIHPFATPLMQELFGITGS
Test [6] has as its target Cytochrome P450 2D6 (Homo sapiens) (UniProt P10635). The test is described as follows: Cytochrome P450 Family 2 Subfamily D Member 6 (CYP2D6) small molecule antagonists: luciferase reporter qHTS assay (AID 1671196). Note: nearly all actives have a fitted effect of over 50% in size. Note: potency is the fitted concentration of half-maximal effect. In a few lines: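 Inhibition of CYP2D6 was gauged by loss of luminescence, since light produced tracks the luciferin generated from a proluciferin substrate. A 10 min room-temperature preincubation preceded 1 h NADPH-supported turnover.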

Test [7] has as its target Cytochrome P450 2C19 (Homo sapiens) (UniProt P33261). The test is described as follows: Cytochrome P450 Family 2 Subfamily C Member 19 (CYP2C19) small molecule antagonists: luciferase reporter qHTS assay (AID 1671197). Note: nearly all actives have a fitted effect of over 65% in size. Note: potency is the fitted concentration of half-maximal effect. The method, boiled down: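 Inhibition of CYP2C19 was scored from loss of luminescence in a P450-Glo proluciferin substrate assay, NADPH-started and run 1 h at 37C, with ketoconazole as positive control.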

Test [8] concerns the target Cytochrome P450 2C9 (Homo sapiens) (UniProt P11712). The test is described as follows: Cytochrome P450 Family 2 Subfamily C Member 9 (CYP2C9) small molecule antagonists: luciferase reporter qHTS assay (AID 1671198). Note: nearly all actives have a fitted effect of over 50% in size. Note: potency is the fitted concentration of half-maximal effect. In a few lines:
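Enzyme-substrate mix preincubated with compound 10 min at room temperature; reaction started with NADPH regeneration solution, 1 h 37C. Luminescent luciferin product read after 20 min detection reagent.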
Background: In a reporter assay the amount or activity of a reporter protein is the signal.

Test [9] has as its target Cytochrome P450 1A2 (Homo sapiens) (UniProt P05177). The test is described as follows: Cytochrome P450 Family 1 Subfamily A Member 2 (CYP1A2) small molecule antagonists: luciferase reporter qHTS assay (AID 1671199). Note: series mostly up to about 120 µM; nearly all actives have a fitted effect of over 50% in size. The method, boiled down:
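Signal from luciferin formed by CYP1A2 from a proluciferin substrate is read as luminescence, expressed in relative luminescence units. Compounds sit with enzyme 10 min, NADPH-driven reaction runs 1 h, all at room temperature.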

Test [10] addresses Voltage-gated inwardly rectifying potassium channel KCNH2 (Homo sapiens) (UniProt Q12809). Put plainly: Human Ether-a-go-go-Related Gene (hERG) channel small molecule antagonists: fluorescence cell-based qHTS assay (AID 1671200). In a few lines:
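hERG-U2OS cells plated overnight at 37 C, loaded with FluxOR II dye 1 h at RT in dark; after 10 min, thallium stimulus added. Fluorescence (480/540 nm) read kinetically for 2 min at 1 s intervals.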
For orientation: The hERG channel carries a current that helps repolarise heart muscle cells.

In test [11] the target is Cytochrome P450 3A4 (Homo sapiens) (UniProt P08684). Put plainly: Cytochrome P450 Family 3 Subfamily A Member 4 (CYP3A4) small molecule antagonists: luciferase reporter qHTS assay (AID 1671201). In a few lines:
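P450-Glo CYP3A4 luminescent assay: compounds preincubated 10 min at room temperature with enzyme and proluciferin substrate, NADPH regeneration added, 1 h room-temperature reaction, stopped with luciferin detection reagent; luminescence read after 20 min. Ketoconazole positive control.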

A short description of test [12]: Caspase-3/7 induction in CHO-K1 cells by small molecules, qHTS assay (AID 1346980). Note: nearly all actives have a fitted effect of over 15% in size. In a few lines: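 Luminescent Caspase-Glo 3/7 read (30min, room temperature) quantified apoptosis induction. Cells were wild-type CHO-K1, treated with compound for 17hr at 37 C and 5% CO2.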
Test [13] has as its target Nuclear receptor subfamily 1 group I member 2 (Rattus norvegicus) (UniProt Q9R1A7). Put plainly: Rat pregnane X receptor (rPXR) activation by small molecules, qHTS assay (AID 1346983). Note: nearly all actives have a fitted effect of over 20% in size. The settings on record: rPXR luciferase reporter cells, One-Glo luminescence, 24 h; max activation: stronger effect = higher value. In a few lines: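 Luminescent readout (One-Glo luciferase, 30 min room temperature) followed 24 hr compound treatment at 37 C of rPXR cells plated 2,000 per well and preincubated 5hr; qHTS format with compounds delivered in DMSO.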

In test [14] the target is Nuclear receptor subfamily 1 group I member 2 (Homo sapiens) (UniProt O75469). Put plainly: CYP3A4 induction through human pregnane X receptor (PXR) by small molecules, qHTS assay (AID 1346984). Note: nearly all actives have a fitted effect of over 40% in size. In a few lines: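 DPX-2 reporter cells; 24h cpd, 37C; Luciferin-IPA 3uM final x3h; One-Glo 30 min RT; lumi read.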
Test [15] has the same target. Put plainly: Human pregnane X receptor (PXR) activation by small molecules, qHTS assay (AID 1346985). Note: nearly all actives have a fitted effect of over 40% in size. In a few lines:
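DPX-2 cells (HepG2 co-transfected with a PXR response element and a CYP3A4-promoter luciferase construct) were seeded at 2,000 per well, rested 5 hr at 37C, then exposed to DMSO-dissolved compounds for 24 hr. Activation was read as luciferase luminescence.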

A number with no mark means an inactive call. Records with an inconclusive call do not appear. Calls of active or inactive are those of the source. Calls come from the whole dose curve; as a rule, active = well fitted curve in the direction sought with a large enough effect in the repeat runs; inconclusive = weak or mixed curves; inactive = no such curve, though single readings can be large; an effect the other way counts as inactive or inconclusive.
% is set by controls: 0 for no effect and ±100 for the full control effect.

Sequence of Cytochrome P450 2C9 (Homo sapiens) (P11712 whole entry, looked up): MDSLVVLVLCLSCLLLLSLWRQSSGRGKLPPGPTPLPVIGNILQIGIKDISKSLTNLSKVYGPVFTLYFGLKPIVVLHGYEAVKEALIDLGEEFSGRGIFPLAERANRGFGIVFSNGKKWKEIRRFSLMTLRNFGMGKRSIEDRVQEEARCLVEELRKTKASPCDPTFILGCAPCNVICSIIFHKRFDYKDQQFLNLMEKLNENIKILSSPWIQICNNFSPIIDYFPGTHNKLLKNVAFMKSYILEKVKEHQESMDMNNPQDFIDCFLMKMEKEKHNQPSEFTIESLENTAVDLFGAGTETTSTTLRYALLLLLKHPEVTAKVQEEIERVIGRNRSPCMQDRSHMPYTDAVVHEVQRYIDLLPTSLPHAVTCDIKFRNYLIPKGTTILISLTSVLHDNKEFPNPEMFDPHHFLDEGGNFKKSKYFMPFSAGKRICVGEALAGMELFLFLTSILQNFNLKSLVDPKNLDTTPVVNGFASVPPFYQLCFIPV
Sequence of Cytochrome P450 2D6 (Homo sapiens) (P10635 whole entry, looked up): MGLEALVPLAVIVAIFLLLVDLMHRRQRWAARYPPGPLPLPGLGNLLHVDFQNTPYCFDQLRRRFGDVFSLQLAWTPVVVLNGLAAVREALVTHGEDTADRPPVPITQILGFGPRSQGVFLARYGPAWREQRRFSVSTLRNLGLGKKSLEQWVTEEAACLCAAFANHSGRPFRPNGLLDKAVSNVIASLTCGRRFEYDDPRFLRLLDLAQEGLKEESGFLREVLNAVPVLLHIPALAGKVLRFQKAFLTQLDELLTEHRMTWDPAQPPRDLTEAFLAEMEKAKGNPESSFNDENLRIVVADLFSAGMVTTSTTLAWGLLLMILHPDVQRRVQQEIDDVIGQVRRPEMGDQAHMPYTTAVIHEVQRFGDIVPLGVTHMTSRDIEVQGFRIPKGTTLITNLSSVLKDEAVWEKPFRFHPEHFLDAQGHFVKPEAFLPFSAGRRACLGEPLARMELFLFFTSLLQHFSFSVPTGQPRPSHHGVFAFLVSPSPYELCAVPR
Sequence of Cytochrome P450 2C19 (Homo sapiens) (P33261 whole entry, looked up): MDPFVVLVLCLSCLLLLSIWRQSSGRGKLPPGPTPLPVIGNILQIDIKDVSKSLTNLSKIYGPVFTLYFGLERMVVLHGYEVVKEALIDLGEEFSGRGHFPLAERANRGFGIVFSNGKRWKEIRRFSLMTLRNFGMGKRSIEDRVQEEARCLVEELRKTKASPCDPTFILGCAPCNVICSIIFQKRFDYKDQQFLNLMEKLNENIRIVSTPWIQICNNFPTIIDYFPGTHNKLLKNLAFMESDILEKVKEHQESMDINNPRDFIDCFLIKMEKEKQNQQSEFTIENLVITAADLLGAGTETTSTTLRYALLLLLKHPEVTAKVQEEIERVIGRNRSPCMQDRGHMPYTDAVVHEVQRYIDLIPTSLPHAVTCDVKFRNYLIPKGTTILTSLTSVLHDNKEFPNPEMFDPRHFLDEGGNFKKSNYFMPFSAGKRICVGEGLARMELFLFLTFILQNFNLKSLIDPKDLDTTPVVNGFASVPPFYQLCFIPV
Sequence of Cytochrome P450 1A2 (Homo sapiens) (P05177 whole entry, looked up): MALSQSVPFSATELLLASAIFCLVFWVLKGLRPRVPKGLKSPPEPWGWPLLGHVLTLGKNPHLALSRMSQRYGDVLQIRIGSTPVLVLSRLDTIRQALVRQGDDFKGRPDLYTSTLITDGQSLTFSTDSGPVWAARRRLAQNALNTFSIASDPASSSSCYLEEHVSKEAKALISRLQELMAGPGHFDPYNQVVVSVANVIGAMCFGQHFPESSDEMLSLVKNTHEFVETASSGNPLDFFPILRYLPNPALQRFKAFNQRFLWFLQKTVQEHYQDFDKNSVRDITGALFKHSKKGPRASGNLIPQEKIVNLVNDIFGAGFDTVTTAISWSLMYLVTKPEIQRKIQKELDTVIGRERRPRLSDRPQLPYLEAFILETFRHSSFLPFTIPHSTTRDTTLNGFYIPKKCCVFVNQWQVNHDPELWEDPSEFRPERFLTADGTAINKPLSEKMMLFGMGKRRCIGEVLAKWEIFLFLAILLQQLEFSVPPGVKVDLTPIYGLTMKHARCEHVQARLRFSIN
Sequence of Voltage-gated inwardly rectifying potassium channel KCNH2 (Homo sapiens) (Q12809 whole entry, looked up): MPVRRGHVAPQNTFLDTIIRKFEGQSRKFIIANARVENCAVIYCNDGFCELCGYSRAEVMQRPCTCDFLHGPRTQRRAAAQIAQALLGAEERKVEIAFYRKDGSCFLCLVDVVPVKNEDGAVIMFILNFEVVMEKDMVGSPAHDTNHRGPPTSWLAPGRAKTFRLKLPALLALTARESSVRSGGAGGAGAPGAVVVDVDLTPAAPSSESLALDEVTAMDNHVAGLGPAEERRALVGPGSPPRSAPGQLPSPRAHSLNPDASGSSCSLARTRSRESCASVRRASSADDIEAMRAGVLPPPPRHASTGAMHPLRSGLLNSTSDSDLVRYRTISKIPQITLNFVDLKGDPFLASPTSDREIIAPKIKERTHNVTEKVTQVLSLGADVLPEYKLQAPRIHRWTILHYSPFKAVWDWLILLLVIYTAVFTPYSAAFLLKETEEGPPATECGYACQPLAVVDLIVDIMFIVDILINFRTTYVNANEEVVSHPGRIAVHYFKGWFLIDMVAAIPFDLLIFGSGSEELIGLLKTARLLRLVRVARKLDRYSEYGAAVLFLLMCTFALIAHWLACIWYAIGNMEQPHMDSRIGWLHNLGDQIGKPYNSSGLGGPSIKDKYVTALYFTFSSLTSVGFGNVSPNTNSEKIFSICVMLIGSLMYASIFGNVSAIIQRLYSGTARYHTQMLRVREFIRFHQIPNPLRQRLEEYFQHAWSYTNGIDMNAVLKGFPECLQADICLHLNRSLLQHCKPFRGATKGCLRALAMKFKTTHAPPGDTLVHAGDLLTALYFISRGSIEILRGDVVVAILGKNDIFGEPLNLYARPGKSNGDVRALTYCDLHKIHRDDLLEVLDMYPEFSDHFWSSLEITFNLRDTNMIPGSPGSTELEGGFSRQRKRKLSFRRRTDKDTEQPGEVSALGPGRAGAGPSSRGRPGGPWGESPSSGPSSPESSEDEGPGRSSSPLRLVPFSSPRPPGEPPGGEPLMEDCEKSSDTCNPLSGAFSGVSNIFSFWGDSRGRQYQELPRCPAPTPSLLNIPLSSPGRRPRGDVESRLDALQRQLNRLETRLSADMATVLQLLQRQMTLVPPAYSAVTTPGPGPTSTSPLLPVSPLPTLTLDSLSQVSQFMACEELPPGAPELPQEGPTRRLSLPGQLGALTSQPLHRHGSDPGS
Sequence of Nuclear receptor subfamily 1 group I member 2 (Rattus norvegicus) (Q9R1A7 whole entry, looked up): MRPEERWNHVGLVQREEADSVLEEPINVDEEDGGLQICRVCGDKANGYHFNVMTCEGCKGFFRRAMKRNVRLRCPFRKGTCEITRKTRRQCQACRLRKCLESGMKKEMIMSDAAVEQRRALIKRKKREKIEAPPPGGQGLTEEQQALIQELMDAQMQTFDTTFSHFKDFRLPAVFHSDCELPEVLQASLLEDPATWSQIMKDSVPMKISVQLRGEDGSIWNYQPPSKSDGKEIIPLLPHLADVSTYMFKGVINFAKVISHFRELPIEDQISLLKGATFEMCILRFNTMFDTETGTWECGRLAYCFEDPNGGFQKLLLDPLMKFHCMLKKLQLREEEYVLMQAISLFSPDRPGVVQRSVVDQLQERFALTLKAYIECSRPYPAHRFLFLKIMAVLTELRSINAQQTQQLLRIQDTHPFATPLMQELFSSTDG
Sequence of Cytochrome P450 3A4 (Homo sapiens) (P08684 whole entry, looked up): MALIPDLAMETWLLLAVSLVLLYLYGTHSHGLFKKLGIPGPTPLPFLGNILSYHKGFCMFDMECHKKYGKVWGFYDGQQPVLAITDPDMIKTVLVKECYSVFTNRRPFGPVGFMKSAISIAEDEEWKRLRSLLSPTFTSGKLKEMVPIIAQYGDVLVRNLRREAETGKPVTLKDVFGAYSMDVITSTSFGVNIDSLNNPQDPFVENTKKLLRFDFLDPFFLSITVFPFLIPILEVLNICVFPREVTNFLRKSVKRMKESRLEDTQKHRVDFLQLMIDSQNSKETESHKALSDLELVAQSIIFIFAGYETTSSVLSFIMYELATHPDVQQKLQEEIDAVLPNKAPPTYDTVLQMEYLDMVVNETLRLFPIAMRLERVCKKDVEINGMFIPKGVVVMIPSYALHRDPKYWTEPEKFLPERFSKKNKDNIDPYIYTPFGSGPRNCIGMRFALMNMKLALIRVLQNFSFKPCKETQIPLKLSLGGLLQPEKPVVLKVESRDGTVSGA

As for `CCCCCCCCCCCCCCCCCC(=O)OCCCCCCCCCCCCCC(C)C`, the Potency entry in test [1], in [3], in [5], in test [6], in [7] and in [8] was “inactive” throughout. The Potency result in test [9], in test [10] and in test [11] was “inactive” each time. The call in test [2] and in test [4] was inactive.

Turning to `CCCCCCCCC=O`, the Potency result in test [1], in [3], in test [5], in [6], in test [7] and in test [9] was “inactive” each time. Further, the Potency result in test [10] and in [11] was “inactive” each time. In addition, the compound was called inactive in test [2] and in test [12].

Turning to `Nc1[nH]c(=O)ncc1F`, the Potency entry in test [1], in test [3], in test [5], in test [14], in [15] and in test [6] was “inactive” throughout. In addition, the Potency entry in [8], in [9], in [10] and in test [11] was “inactive” each time. For the same compound, the outcome in test [2] and in [4] was inactive. For the same compound, the max activation in test [13] is -0.668%.

As for `OCc1ccccn1`, the Potency entry in [1], in [5], in test [14], in test [15], in [6] and in [7] was “inactive” in each case. In addition, the Potency entry in test [8], in test [10] and in test [11] was “inactive” in each case. Moreover, the outcome in test [2], in test [12] and in test [4] was inactive. The max activation in test [13] is -1.13%.

`CC1(C)SC(C)(C)SC(C)(C)S1`: the Potency entry in test [1], in [3], in test [5], in [6], in test [7] and in test [8] was “inactive” throughout. For the same compound, the Potency entry in [9], in [10] and in [11] was “inactive” each time. Moreover, the compound was classed as inactive in test [2] and in test [4].

For the compound `Cc1ccccc1C(=O)O`, the Potency entry in [1], in test [6], in test [7], in [8], in test [9] and in test [10] was “inactive” in each case. In [11], the Potency entry is “inactive”. In addition, the call in test [2] and in [12] was inactive. Besides, the Potency in [5] is 30.1 µM (active).

As to `CC(C)CCCC(C)CCCC(C)CCCCC(C)CCCC(C)CCCC(C)C` (centres undefined), the Potency entry in [1], in test [5], in [15], in test [6], in [7] and in [8] was “inactive” each time. Moreover, the Potency entry in test [9], in test [10] and in test [11] was “inactive” in each case. The compound was called inactive in [2], in test [12] and in test [4]. The max activation in [13] was -0.619%.

On to `Oc1cc(O)c2c(c1)O[C@H](c1ccc(O)c(O)c1)[C@H](O)C2`, for which the Potency entry in [1], in test [3], in [5], in test [6], in test [7] and in test [8] was “inactive” throughout. Moreover, the Potency entry in test [10] and in test [11] was “inactive” in each case. Besides, the call in test [2] and in test [4] was inactive.

Regarding `C=C(C)[C@H]1CC=C(C)CC1`, the Potency result in test [1], in [3], in test [7], in test [8], in [10] and in test [11] was “inactive” each time. Further, the call in test [2] and in test [12] was inactive. The figures for the Potency in test [5] and in test [6] were 61.1 µM (active) and 35.6 µM (active), respectively.

For the compound `OC/C=C/c1ccccc1`, the Potency result in [1], in [3], in [5], in test [14], in test [15] and in [10] was “inactive” throughout. In [11], the Potency entry was “inactive”. The compound was called inactive in test [2] and in test [4]. Further, the max activation in test [13] is -5.54%. Moreover, the Potency is 59 µM (active) in test [6], 74.3 µM (active) in [7] and 52.6 µM (active) in test [8].
